HIV RNase H inh-1 – blocks HIV-1 RNase H cleavage of RNA/DNA duplex. AID 565. inhibition, % at 10 µM. RT-RNase H RNA/DNA duplex cleavage, fluorescence. 65,000 compounds, 1.9% hits. P04585; in the data active = inhibition above about 50%
RmlCD inh mix – RmlC/RmlD inhibition, mixture screen | RmlC/RmlD coupled enzyme inhibition, 384-well mixture HTS | inhibition, % at 5.5 µM | 110,000 compounds, 0.39% hits | AID 1532; in the data active = inhibition above about 30%, passing the limit was not always enough; inconclusive = no clear call, values can overlap the other calls
HIV RNase H inh-2 – confirmation of HIV-1 reverse transcriptase RNase H inhibitors; Recombinant RT RNase H, fluorescent RNA/DNA duplex cleavage; shares compounds with HIV RNase H inh-1; AID 651; 1,000 compounds, 39% hits; inhibition, % at 10 µM; in the data active = inhibition above about 48%; inconclusive = no clear call, values can overlap the other calls
Numbers stand for hits; - = inactive; ? = inconclusive; . = no result given. This is one part of a sample in which hits are shown more often than they occur.

SMILES | HIV RNase H inh-1 | RmlCD inh mix | HIV RNase H inh-2
CCCCCOc1ccc(C2C(C(C)=O)=C(C)Nc3ncnn32)cc1OC (centres undefined) | 64 | . | -
S=C(Nc1ccc(Cl)cc1)N1CCOCC1 | . | - | .
Cn1c(=O)[nH]c(=O)c2c1nc(N1CCCCC1)n2CCSc1ncccn1 | - | . | .
C(=N\n1cnnc1)/c1ccc2ncccc2c1 | - | - | .
Cc1ccnc(NS(=O)(=O)c2ccc(NC(=O)c3c(-c4ccccc4Cl)noc3C)cc2)n1 | . | - | .
O=C(O)C1CSCN1S(=O)(=O)c1cccc2nsnc12 (centres undefined) | 62 | - | -
CCCn1c(SCC(=O)N2CCN(S(=O)(=O)c3ccc(Cl)cc3)CC2)n[nH]c1=O | - | - | .
CC(C)NC(=O)CSc1nnc(-c2ccncc2)n1-c1ccccc1 | . | - | .
Cc1nc2c3c(-c4ccccc4)nc(N4CCOCC4)nc3nn2c(C)c1CCC(=O)O | - | . | .
CCOC(=O)CSc1nc2cc(C(=O)NCc3ccco3)ccc2c(=O)n1-c1ccc(F)cc1 | 84 | - | 66
c1ccc(Nc2nc3ccccc3[nH]2)nc1 | 80 | - | -
CC(C)[C@H](NC(=O)Nc1ccc(Oc2ccccc2)cc1)C(=O)O | - | - | .
CC(=NCCN1CCNCC1)C1=C(O)CC(C)(C)CC1=O | - | - | .
Cc1oc2nc(SCCCC(=O)NCCO)nc(N)c2c1C | - | - | .
S=C(c1ccc(-c2ccc(Cl)c(Cl)c2)o1)N1CCOCC1 | 66 | - | -
COc1ccc(NC(=O)CSc2nnc(-c3ccncc3)n2CC2CCCO2)c(OC)c1 (centres undefined) | - | - | .
CCOc1cc2[nH]c(=O)n(CCCCC(=O)NC3CCCCC3)c(=O)c2cc1OCC | - | . | .
COc1ccccc1N1CCN(C(c2cc3cc(C)ccc3[nH]c2=O)c2nnnn2C2CCCC2)CC1 (centres undefined) | 54 | - | -
CC(C)(C)C1=Nn2c(nnc2-c2ccccn2)SC1 | 64 | - | 70
CCc1nc(SCc2cccnc2)[nH]c(=O)c1C | - | - | .
Cc1oc2c(O)c(O)ccc2c(=O)c1-c1cnn(-c2ccccc2)c1 | - | - | .
CCN1CCCC1CNC(=O)c1nn(-c2ccc(C)cc2)c(=O)c2c1c1ccccc1n2C (centres undefined) | - | . | .
CSc1nc2c(cnn2-c2ccc(C)c(C)c2)c(=O)[nH]1 | - | - | .
CC(=O)C(C(C)=O)c1c(Cl)c(O)c(O)c2c(C(=O)c3ccccc3)coc12 | 100 | - | 64
COCCOC(=O)C1=C(C)NC(=O)N(C(C)=O)C1c1ccc(Cl)cc1 (centres undefined) | - | - | .
SMILES | HIV RNase H inh-1 | RmlCD inh mix | HIV RNase H inh-2
COc1cc(C2C(C#N)=C(N)Oc3cc(O)ccc32)cc2c1OCO2 (centres undefined) | - | - | .
COC(=O)C1=C(C(=O)OC)[C@@H]2N(C)c3ccccc3[C@@]23C[C@@H](CO)N(C(=O)NCCBr)C3=N1 | . | - | .
COc1ccc(C(=O)NCC23C=CC(O2)C2C(=O)N(Cc4ccccc4)C(=O)C23)cc1 (centres undefined) | - | - | .
COC(=O)c1ccc(CSc2nc3c(cnn3-c3ccc(Cl)cc3)c(=O)[nH]2)o1 | 59 | - | -
CN1CCN(C(=O)c2sc(=S)n(-c3ccccc3)c2N)CC1 | 95 | - | 59
COc1ccc(NC(=O)c2cc(-c3cc(C)ccc3O)n[nH]2)cc1Cl | 51 | - | -
COc1ccc(-c2nc(-c3ccc(C(=O)O)cc3)no2)cc1 | . | - | .
Cc1ccc(C(=O)Nc2nc(-c3cccnc3)cs2)o1 | . | - | .
COc1ccccc1C(=O)Nc1ccc(C(=O)N2CCCC2)cc1 | . | - | .
CCn1c(SCC(=O)Nc2nccs2)nnc1-c1cc2cccc(OC)c2o1 | - | - | .
COc1ccccc1N1CCN(C(c2cc3ccc(C)cc3[nH]c2=O)c2nnnn2C2CCCC2)CC1 (centres undefined) | - | - | .
CCOC(=O)c1cc(-c2nnc(SCC(=O)Nc3ccc(F)cc3)o2)c(C)nc1C | 70 | - | -
Cc1ccc(O)c(C(=O)c2cnc3c(c2)CN(C)C(=O)N3)c1 | . | - | .
COc1ccc(C(=O)Nc2ccc(Cl)cc2C(=O)NCc2ccco2)cc1 | . | - | .
CCOc1ccc(-c2nnc3ccc(SCC(=O)N4CCN(c5ccccc5)CC4)nn23)cc1 | - | . | .
Oc1ccc(C=Nc2ccc3ncccc3c2)c(O)c1 | 53 | - | -
Cc1nc(C(=O)Nc2cc(F)cc(Cl)c2)sc1C1(C)CC(c2ccccc2)=NO1 (centres undefined) | . | - | .
O=C1c2cccc3c(Cl)ccc(c23)C(=O)N1O | - | - | .
CCOc1cccc(C=Nc2cc(C)cc(C)c2O)c1O | 91 | - | 74
COc1ccc(/C(O)=C2/C(=O)C(=O)N(CCCN(C)C)C2c2ccco2)cc1Cl (centres undefined) | - | . | .
C/C=C/Cn1c(SC)nc2c1c(=O)[nH]c(=O)n2C | 77 | - | ?
CC(=O)NC1(C(F)(F)F)C(=O)NC(C)=C1C#N (centres undefined) | - | - | .
S=C(c1ccc(-c2ccc(Cl)cc2Cl)o1)N1CCCCC1 | . | - | .
c1ccc(Cn2nnc(-c3ccccc3)n2)cc1 | . | - | .
C=CCc1c(C)[nH]c(=S)c(C#N)c1C | 77 | - | 59
SMILES | HIV RNase H inh-1 | RmlCD inh mix | HIV RNase H inh-2
COC(=O)C[C@H]1c2cc(C(F)(F)F)ccc2S(=O)(=O)N1C1CCCC1 | . | - | .
COc1ccc(-c2cc3nc(C)cc(C)n3n2)c(OC)c1 | - | . | .
CCOC(=O)C1CCN(C(=O)Nc2ccc3nc(-c4ccco4)c(-c4ccco4)nc3c2)CC1 | . | - | .
COC(=O)[C@@H]1C[C@H]2CC[C@H](O)C[C@H]2N1Cc1ccccc1OS(=O)(=O)c1ccc(C)cc1 | . | - | .
O=C(Nc1ccc(N2CCOCC2)cc1)Nc1cnsn1 | 67 | - | -
CCOC(=O)c1sc2nc(N3CCOCC3)c3c(c2c1N)CC(C)(C)N(C)C3 | . | - | .
COc1ccc(Cl)cc1NC(=O)CN1CCC(n2nnc3cc(F)ccc32)CC1 | - | - | .
O=C(O)CCc1ccc(-c2cccs2)o1 | 89 | - | -
O=C(c1ccc(-c2cccc(C(F)(F)F)c2)o1)N1CCOCC1 | - | - | .
O=C(O)c1ccc2c(c1)C(=O)N(C(Cc1ccccc1)C(=O)O)C2=O (centres undefined) | - | - | .
CN1CCN(Cc2c(O)ccc3occ(C(=O)c4ccccc4)c23)CC1 | - | - | .
O=C(CSc1nnc(COc2ccc(Cl)cc2)o1)N1CCN(c2ccccc2)CC1 | - | - | .
CCCNc1nc(C)cc(-c2cc(-c3ccc(Cl)cc3)on2)n1 | . | - | .
COc1cc(C2C(C#N)=C(N)Oc3cc(C)n(CCc4ccccc4)c(=O)c32)cc2c1OCO2 (centres undefined) | 77 | - | -
CCc1nnc2n1N=C(c1ccc(-c3cc(Cl)ccc3Cl)o1)CS2 | - | - | .
O=C(CSc1ccc2nnc(-c3ccc(Cl)cc3)n2n1)N1CCN(c2ccccc2)CC1 | 60 | . | -
COc1cccc(C=Nc2ccc3c(c2)OCCO3)c1O | - | . | .
COc1ccc2nc3oc(C(=O)N4CCN(c5cccc(Cl)c5)CC4)cc3cc2c1 | - | - | .
CCOC(=O)C1=C(c2ccccc2)N=C2SCC(=O)N2C1c1ccc2c(c1)OCO2 (centres undefined) | - | - | .
COc1c(C)cccc1C(=O)Nc1ccc(N2CCOCC2)c(Cl)c1 | . | - | .
O=C(O)c1cc(-c2ccco2)nc2ccc(Br)cc12 | 78 | - | -

High-throughput results (PubChem)
